Most compounds without a hit are left out; they make up all but 18% or so of the library.
TDP1 block: TDP1 (human) enzyme inhibition | Potency, µM (series often up to 130 µM), inactives show at the highest dose activity change, negative = inhibition, actives largely listed as inhibitors | recombinant TDP1, AlphaScreen DNA substrate cleavage | hit rate 0.28% among 350,000 | Q9NUW8 | AID 485290; note: nearly all actives have a fitted effect of over 40% in size
Target sequence (Q9NUW8 whole entry, looked up): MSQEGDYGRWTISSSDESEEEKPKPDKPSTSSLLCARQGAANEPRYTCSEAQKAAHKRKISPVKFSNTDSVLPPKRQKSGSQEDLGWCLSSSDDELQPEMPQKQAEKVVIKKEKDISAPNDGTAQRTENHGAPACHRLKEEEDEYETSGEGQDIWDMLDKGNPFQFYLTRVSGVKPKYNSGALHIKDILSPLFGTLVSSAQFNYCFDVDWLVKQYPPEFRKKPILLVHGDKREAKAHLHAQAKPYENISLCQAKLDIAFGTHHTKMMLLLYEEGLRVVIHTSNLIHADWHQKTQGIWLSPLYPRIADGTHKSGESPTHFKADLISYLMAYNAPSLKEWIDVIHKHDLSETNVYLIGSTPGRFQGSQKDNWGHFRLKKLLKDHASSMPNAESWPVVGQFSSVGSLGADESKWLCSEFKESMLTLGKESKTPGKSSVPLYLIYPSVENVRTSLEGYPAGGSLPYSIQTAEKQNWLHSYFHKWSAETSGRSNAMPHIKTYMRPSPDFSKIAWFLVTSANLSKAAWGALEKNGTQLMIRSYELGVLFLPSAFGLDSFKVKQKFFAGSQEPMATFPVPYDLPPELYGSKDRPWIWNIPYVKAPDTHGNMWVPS
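Here, a 5' biotin and 3' phosphotyrosine-FITC DNA oligonucleotide reports Tdp1 activity: intact substrate bridges AlphaScreen beads, while cleavage leaves a 3' phosphate and drops signal. All incubations at room temperature.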
DT40 TDP1 CPT: DT40-hTDP1 cell growth loss with CPT; hit rate 12% among 420,000; Potency, µM (highest dose often 46.2 µM), inactives show at the top dose activity change, negative = growth inhibition, hits mostly inhibitors; chicken DT40 Tdp1-/-;hTDP1 cells + 20 nM CPT, ATP luminescence, 48 h; note: nearly all actives have a fitted effect of over 55% in size
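Chicken DT40 Tdp1-/- cells complemented with human TDP1, 400 cells/well, exposed to compounds plus 20 nM camptothecin for at least 48 h at 37 C; viability read as ATP content by CellTiter-Glo luminescence.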
PLK1 PBD inh: PLK1 (human) polo-box domain binding inhibition | hit rate 2.8% among 360,000 | AID 720504 | Plk1 PBD binding of FITC phosphopeptide, fluorescence polarization | Potency, µM, inactives show max response, negative = inhibition, hits mostly inhibitors; note: series mostly up to about 57 µM; nearly all actives have a fitted effect of over 65% in size
VDR inhibitor: inhibitors of human vitamin D receptor. hit rate 0.93% among 400,000. VDR-SRC2-3 peptide fluorescence polarization, 2 h. Potency, µM, without a hit: max response, negative = inhibition, actives largely listed as inhibitors
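After 23 nl compound addition and a short centrifugation, plates sat for 2 hours at ambient temperature; polarization of fluorescence then indicated loss of VDR binding to peptide SRC2-3.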
GCN5L2 inh: inhibitors of human GCN5L2 histone acetyltransferase | GCN5L2 HAT assay, ThioGlo1 CoA-SH fluorescence | AID 504327 | hit rate 0.21% among 390,000 | Q92830 | Potency, µM (series often up to 58.9 µM), without a hit: top-dose activity change, negative = inhibition, hits mostly inhibitors
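Fluorescence readout, Ex340nm/Em540nm: ThioGlo1 (50uM final) reacts with free CoA thiol released as 20nM GCN5L2 acetylates H3(1-25) peptide (75uM) using acetyl-CoA (70uM). Compound and enzyme sat 15 min beforehand; 20 min room-temperature reaction.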
TDP1 cell noCPT: qHTS for Inhibitors of human tyrosyl-DNA phosphodiesterase 1 (TDP1): qHTS in cells in absence of CPT; DT40 Tdp1-/- hTDP1 cells, no CPT, ATP luminescence, 48 h; hit rate 15% among 420,000; Potency, µM (top dose mostly 46.2 µM), without a hit: at the top dose activity change, negative = growth inhibition, most hits filed as inhibitors; note: nearly all actives have a fitted effect of over 55% in size
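Growth kinetics read by CellTiter-Glo luminescence after ≥48 hr at 37 °C. Cells: DT40 Tdp1-/- stably carrying human TDP1, 400 per well, compound exposure in the absence of CPT (DMSO vehicle).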
Numbers without * were called inactive; ? = inconclusive; . = no result given; [ ] = dose if it differs, or a comment. Calls come from the whole dose curve; as a rule, active = well fitted curve in the direction sought with a large enough effect; inconclusive = small, poorly fitted or top-dose-only effect, or another doubt; inactive = no such curve, though single readings can be large; an effect the other way counts as inactive or inconclusive. % is set by controls: 0 for no effect and ±100 for the full control effect; potency is the fitted concentration of half-maximal effect.

SMILES	TDP1 block	DT40 TDP1 CPT	PLK1 PBD inh	VDR inhibitor	GCN5L2 inh	TDP1 cell noCPT
CCCCCC(=O)N1C[C@@H](n2cc(C3CC3)nn2)[C@H](O)C[C@@H]1c1ccc(Cl)cc1	.	16µM*	3%	.	.	21µM*
CCOC(=O)C1(Cc2ccccc2)CCN(Cc2cccc3c2OCO3)CC1	7%	-20%	-13%	-27%	1%	?
CCOc1ccc(C(=O)CN2CCN(S(=O)(=O)c3ccc(OC)cc3)CC2)cc1	1%	18µM*	-8%	1%	-4%	?
CN(C)CCCN(C(=O)c1ccco1)c1nc2ccc(Cl)cc2s1	2%	18µM*	-5%	-1%	1%	16µM*
O=C(NCc1cccnc1)c1ccc(COc2ccccc2Br)cc1	8%	7%	-7%	6%	-6%	?
Cc1ccc(S(=O)(=O)NCC(=O)OCC(=O)NCc2ccc(F)cc2)cc1	0%	-5%	2%	10%	0%	1%
COc1ccc(/C=N/NC(=O)c2[nH]nc3c2CCc2ccccc2-3)cc1OC	-3%	6.5µM*	-2%	11%	-10%	2.6µM*
C/C(=N\Nc1cc(-c2ccccc2)nc(-c2ccc(Br)cc2)n1)c1cccc(N)c1	.	26µM*	-6%	5%	.	?
CCn1c(O)c(C2=c3ccccc3=NC2=O)c2cc(Br)ccc21	-2%	6.5µM*	-17%	?	4%	12µM*
Cc1c(C(=O)OC2CCCCC2)[nH]c2c1C(=O)CC(c1ccccc1Cl)C2 (stereo not given)	5%	4.1µM*	.	-18%	-5%	2.1µM*
Cn1nnnc1SCCNCc1ccccc1OCc1ccc(Cl)cc1Cl	5%	18µM*	.	-6%	-7%	9.2µM*
CSc1ncnc2c1ncn2CCCNCC(c1ccccc1)c1ccccc1	.	?	-7%	.	.	26µM*
Cc1nc2ccc3nc(NC(=O)c4ccc5c(c4)OCCO5)sc3c2s1	89µM*	?	-6%	-5%	1%	3%
C/C(=N\Nc1nc(C)c(C)s1)c1ccc([N+](=O)[O-])cc1	9%	?	-24%	-16%	-4%	21µM*
COc1ccc(NC(=O)CSc2cn[nH]n2)c(OC)c1	2%	-13%	-18%	-9%	-4%	-15%
C[n+]1c(-c2ccccc2)cc2c(=Cc3ccccc3)c3ccccc3n21	.	0.52µM*	3.8µM*	?	.	0.52µM*
CCN1C[C@@H]2[C@@H]3C(=O)N(Cc4ccccc4)C(=O)[C@@H]3[C@](CC)(C(=O)OC)N2C1=NC	.	18%	-5%	15%	-1%	2%
O=C1CCCC2=C1C1(CCCCC1)N=C(Nc1nc3ccccc3o1)N2	2%	?	-5%	-4%	-12%	13µM*
Cc1c(C(=O)OC2CCCC2)[nH]c2c1C(=O)CC(c1ccc(C(C)(C)C)cc1)C2 (stereo not given)	0%	18µM*	.	-23%	-10%	?
CC(C)c1cc(C(=O)NCCc2ccccc2)no1	-2%	-6%	-14%	-2%	-9%	-12%
CCOC(=O)[C@H]1[C@H]2COc3ccc(Br)cc3[C@@H]2N2C(=O)CN(Cc3ccc(Cl)cc3)C(=O)[C@@]12C	2%	18µM*	8%	-3%	-16%	?
CCN1CCN(c2cc(C)c3cc(NC(=O)CCC(=O)N4CCN(c5ccccc5)CC4)ccc3n2)CC1	-15%	?	-11%	7%	0%	?
O=C(NCc1nnc(SCc2ccc(F)cc2)n1-c1ccc(F)cc1)C12CC3CC(CC(C3)C1)C2	-1%	15µM*	-4%	-25%	-5%	29µM*
COc1ccc(/C=N/Nc2nccnc2Cl)cc1	2%	9.2µM*	-8%	-4%	-4%	21µM*
CN(CC(=O)Nc1ccccc1-c1ccccc1)Cc1ccccc1Cl	0%	?	-2%	6%	-10%	?
CN(CC(=O)Nc1cccc(S(=O)(=O)N2CCCCC2)c1)Cc1ccc(F)cc1	0%[56.1 µM]	?	4%	19%	-7%	?

Assay outcomes as filed in PubChem.
